Records with an inconclusive call do not appear. A call without a number means that no potency is given here. Calls of active or inactive are those of the source. The call rests on the fitted dose curve; in most records, active means well fitted cell-killing curve with a large enough effect; inconclusive means small, poorly fitted or top-dose-only effect, or effect the other way; inactive means flat fitted curve, though single readings scatter.
Potency means the concentration at half of the fitted maximal effect.

A short description of the assay: S16 Schwann cell viability assay (CellTiter-Glo assay) (AID 624031). Further: nearly all actives have a fitted effect of over 70% in size. To be noted: S16 rat Schwann cells viability, 24 h; series mostly up to 57.5 µM. A digest of the protocol: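 Following overnight culture in 10% FBS DMEM, parental S16 rat Schwann cells are dosed for 24 h at 37 °C. Viability is read as CellTiter-Glo luminescence and expressed as % activity relative to DMSO (0%) and no-cell wells.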
In general terms: ATP-based viability assays read luminescence as a measure of living cells.
As to `N[C@H](Cc1c[nH]c2ccccc12)C(=O)O`, the Potency result was “inactive”.

`CCOC(=O)OC(C)OC1=C(C(=O)Nc2ccccn2)N(C)S(=O)(=O)c2ccccc21` (stereo unspecified): the Potency result was “inactive”. Next, `C=C(CC)C(=O)c1ccc(OCC(=O)O)c(Cl)c1Cl`: “inactive”. Next, `Oc1ccc(Cl)c2cccnc12`: “inactive”; `CC(=O)Nc1c(I)cc(I)c(C(=O)O)c1I`: “inactive”. For `C#C[C@]1(O)CC[C@H]2[C@@H]3CCc4cc(OC5CCCC5)ccc4[C@H]3CC[C@@]21C`, the Potency was 32.2 µM (active).

Source of the values: PubChem BioAssay (NCATS).
